Data taken from the supplement of paper PMC6411743.
± gives the standard deviation of the averaged measurements. The full data set covers some 5,400 targets. This sample favours those with the largest changes.

Biological target: T1, PINX1 (UniProt Q96BK5)
T1 sequence (whole entry): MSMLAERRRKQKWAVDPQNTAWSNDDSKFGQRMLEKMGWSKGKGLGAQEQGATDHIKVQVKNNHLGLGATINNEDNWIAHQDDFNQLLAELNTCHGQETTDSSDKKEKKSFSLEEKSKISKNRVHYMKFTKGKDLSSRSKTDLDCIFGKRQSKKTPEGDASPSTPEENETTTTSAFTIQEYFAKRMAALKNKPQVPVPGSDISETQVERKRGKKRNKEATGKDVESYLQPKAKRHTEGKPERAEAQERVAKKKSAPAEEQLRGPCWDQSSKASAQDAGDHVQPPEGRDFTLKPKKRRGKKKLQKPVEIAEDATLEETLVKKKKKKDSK
Assay: NP40-soluble protein abundance relative to vehicle (solubility fold change) (ratio); higher = more soluble protein in presence of GTP
Method: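 Solubility proteome profiling in Jurkat crude lysate. Lysate was treated with Mg-GTP (0.1-10 mM) for 10 min at room temperature and 3 min at 37 °C, then solubilised with 0.8% NP40 and benzonase, followed by ultracentrifugation. Proteins were quantified by TMT10 LC-MS/MS; the value is the NP40-soluble abundance relative to the NP40-processed vehicle, from 3 independent experiments.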

Compound `Nc1nc2c(ncn2[C@@H]2O[C@H](COP(=O)(O)OP(=O)(O)OP(=O)(O)O)[C@@H](O)[C@H]2O)c(=O)[nH]1` [guanosine triphosphate] has an NP40-soluble protein abundance (concentration: 0.1mM) of 1.22 ± 0.065, an NP40-soluble protein abundance (concentration: 0.5mM) of 1.28 ± 0.074 and an NP40-soluble protein abundance (concentration: 1mM) of 1.45 ± 0.033. The NP40-soluble protein abundance (concentration: 2mM) was 1.64 ± 0.093, the NP40-soluble protein abundance (concentration: 4mM) was 1.96 ± 0.15 and the NP40-soluble protein abundance (concentration: 6mM) was 2.01 ± 0.21. It also gave an NP40-soluble protein abundance (concentration: 8mM) of 2.36 ± 0.13 and an NP40-soluble protein abundance (concentration: 10mM) of 2.62 ± 0.26.
